Most compounds without a hit are left out; they make up all but 2.1% or so of the library.
Shn3 inh set2: reduction of Shn3 3'UTR firefly luciferase signal, primary screen, Schnurri-3 inhibitor project, cell-based, Clone20 osteoblasts, set 2; Clone20 osteoblast Shn3 3'UTR firefly luciferase, 24 h; inhibition, % at 12.5 µM; hit rate 0.52% among 360,000; AID 588674, 2011;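 active = mean inhibition of at least 75% with every replicate also reaching 75%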;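 note: 0% = median of neutral control wells and 100% = pilot-screen positive control compound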
TRPM1 prom inh: inhibitors of MITF-dependent TRPM1 promoter reporter, primary screen, cell-based, SK-MEL-5, single point, luciferase | AID 488899, 2010 | SK-MEL-5 TRPM1 promoter luciferase, 24 h | inhibition, % at 12.5 µM | hit rate 0.83% among 330,000;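 active = mean inhibition across replicates of 60% or more, whatever share of single replicates reaches that level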
EBV LMP1 NFkB: EBV LMP1-driven NF-kappaB luciferase reporter inhibitors, primary screen, cell-based, luminescence, single point; inhibition, % at 12.5 µM; LMP1-induced NF-kappaB luciferase reporter cells; hit rate 0.69% among 350,000; in the data active = inhibition above about 41%;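 note: 0% = neutral control wells and 100% = reference inhibitor control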
aSyn UTR inh: MLPCN primary screen, SNCA 5' untranslated region; alpha-synuclein 5'UTR reporter, inhibitor activity; inhibition, % (tested at 7.5 µM); hit rate 0.82% among 300,000; AID 1813, 2009; in the data active = inhibition above about 60%;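 note: H4 neuroglioblastoma cells stably carrying SNCA 5'UTR luciferase fusion; 0% = DMSO wells and 100% = positive control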
PAX8 reporter: inhibitors of PAX8-driven TPO luciferase reporter, primary screen, RMG-I cells, single concentration | SteadyGlo, 24 h | hit rate 1.2% among 360,000 | inhibition, % at 12.6 µM;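 active = mean replicate inhibition at least 60% with every replicate also reaching 60%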;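 note: luciferase light reporting Pax8 driven TPO promoter activity; plate controls were median of neutral control wells for no effect and mitoxantrone controls for full effect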
* = called active by the depositor; ? = inconclusive; . = no result given.

SMILES	Shn3 inh set2	TRPM1 prom inh	EBV LMP1 NFkB	aSyn UTR inh	PAX8 reporter
O=C1c2ccccc2C(=O)c2[nH]c(=O)[nH]c21	71	101*	89*	93*	91*
O=C1/C(=C/c2cccnc2)SC(=S)N1Cc1ccco1	-13	10	43*	.	-15
CCCNC(=O)c1cc2c(c(-c3cccc(-c4cc5ccccc5o4)c3)n1)[C@@H](CCO)N(C(=O)NC(C)C)C2	.	.	.	.	43
O=[N+]([O-])c1cc(Cl)ccc1Sc1cccc2cccnc12	-2	20	6	23	.
CCOc1cc(CNCc2ccccc2)ccc1OCc1ccc(Cl)cc1	92*	15	15	-5	10
O=C(Nc1ccccc1)N1CCCCN2[C@H](CO)[C@H](c3ccc(C#Cc4ccccc4)cc3)[C@H]2C1	.	.	.	.	109*
CCCCCOC(=O)CC(C(=O)OCCCCC)N1CCCCC1 (stereo not drawn)	10	9	3	-6	.
COc1ccc2c3c(n(C)c2c1)[C@@H](CO)N(C(=O)Nc1ccc(F)cc1)CC31CCN(S(=O)(=O)c2cccc(C)c2)CC1	.	.	.	.	81*
C/C(=N\NC(=O)c1nnn(-c2nonc2N)c1CN(C)c1ccccc1)c1ccc(O)cc1	18	2	34	18	21
Fc1cccc(CCN2C(=S)NC[C@@H]2Cc2ccccc2)c1	18	-12	-1	15	-4
O=C(Cc1ccccc1)c1ccccc1C(=O)N1CCCCC1	-8	1	1	-9	108*
CC(C)c1ccc(NC(=O)Nc2nc(C(N)c3ccccc3)cs2)cc1 (stereo not drawn)	93*	.	.	.	-8
O=C(OCn1ncc(Cl)c(Cl)c1=O)c1ccccc1Cl	99*	111*	86*	50	.
Cc1cc(C)n2nc(C(=O)OCC(=O)N(C)Cc3ccccc3)nc2n1	-9	2	0	0	-127
c1ccc(COc2ccc(OCCN3CCCCC3)cc2)cc1	-18	-11	-8	-45	99*
COc1cc(/C=N/Nc2nc(Nc3ccccc3)nc(-n3nc(C)cc3C)n2)cc(OC)c1OC	54	0	13	-68	80*
CN1[C@@H]2c3ccc(-c4ccccc4)c(=O)n3C[C@@H]2[C@@H](CO)[C@@H]1C(=O)N1CCc2ccccc2C1	.	.	.	.	68*
Cc1ccc(CNC(=O)c2cccnc2)cc1	.	.	.	-5	11
CC1(C)C2CCC1(C)C(OCC[N+](C)(C)CC(=O)OC1CCCCC1)C2 (stereo not drawn)	66	13	68*	4	51
CC(Oc1ccccc1)C(=O)NNC(=O)c1ccccn1 (stereo not drawn)	16	3	10	45	75*
COCCNc1nc(NCC2CCCCC2)c2sc(-c3ccccc3)cc2n1	24	.	.	.	51
COC(=O)c1[nH]c2ccc(Br)cc2c1NC(=O)CN1CCN(C2CCCCC2)CC1	-5	86*	-5	75*	-10
Cc1ccc(S(=O)(=O)Nc2ccc3c(c2)C(=O)N([C@H](C)CO)C[C@@H](C)[C@@H](CN(C)Cc2ccc(Cl)c(Cl)c2)OCCCC[C@H](C)O3)cc1	.	.	.	.	55
O=C1c2ccccc2NC(c2ccc(-c3ccccc3F)o2)N1O (stereo not drawn)	-66	-88	-18	.	-65
COc1ccc(C(=O)NC(=S)NNC(=O)c2cnccn2)cc1OC	76	6	2	90*	4
SMILES	Shn3 inh set2	TRPM1 prom inh	EBV LMP1 NFkB	aSyn UTR inh	PAX8 reporter
C[C@@H]1CN([C@H](C)CO)C(=O)c2c(c3ccccc3n2C)-c2ccccc2CO[C@H]1CN(C)Cc1ccc(Oc2ccccc2)cc1	3	.	7	.	85*
CC1(C)Cc2nc3sc4c(SCC(=O)NCc5ccccc5)ncnc4c3cc2CO1	-36	-7	13	64*	-33
O=C(NCc1ccco1)C(c1ccccc1)N(C(=O)Cc1cccs1)c1ccccc1 (stereo not drawn)	10	6	4	-7	.
Cc1cc(N/N=C/c2ccc(O)cc2O)nc(-c2ccccc2O)n1	20	6	-2	75*	.
O=[N+]([O-])c1cc(Cl)c2cccnc2c1O	-10	8	-10	1	-22
COc1ccc2oc(=O)c(C(=O)Nc3ccccc3O)cc2c1	-20	-56	1	-3	-11
Cc1cc(C)c(S(=O)(=O)/N=C2/C=C(SCC(=O)O)C(=O)c3ccccc32)cc1C	22	51	2	.	.
C[C@H]1CN([C@@H](C)CO)C(=O)c2c(c3ccccc3n2C)-c2ccccc2CO[C@@H]1CN(C)Cc1ccc(C(F)(F)F)cc1	.	.	.	.	64*
O=C(/C=C/c1ccccc1)NC(=S)NNC(=O)c1cccnc1	-6	3	2	-20	16
CC(C)C(=O)Nc1ccc(-c2nc3ncccc3o2)cc1	-27	-26	5	-9	-63
CC(=O)Nc1cccc(NC(=O)CSc2ncc(C(=O)Nc3ccc(F)cc3)c(=O)n2C)c1	19	47	-8	-42	4
COc1ccc(NC(=O)CSc2nc(C)c3c(c2C#N)CCCC3)cc1	12	-4	10	12	.
Nc1cc(C(F)(F)F)ccc1-n1cccc1	-7	17	-1	-37	14
C=CCSC(=S)NC1CCS(=O)(=O)C1 (stereo not drawn)	-22	69*	12	-14	5
C=C1C(=O)C=C2CN(C(=O)c3ccccc3)[C@@](Cc3ccc(F)cc3)(C(=O)OC)[C@@H]12	95*	99*	94*	?	.
O=C1NC(Cc2ccccc2)c2nc3cc(F)ccc3c(=O)n2-c2cc3ccccc3cc21 (stereo not drawn)	-5	.	9	.	62*
CC(=O)Oc1ccccc1/C=C/c1nc2ccccc2c(=O)o1	6	28	45*	66*	54
CCCN1C(=O)c2[nH]nc(-c3cc(Cl)c(C)cc3O)c2C1c1ccc(O)c(OC)c1 (stereo not drawn)	17	-5	16	-7	20
CC(=NNC(=S)SCc1ccccc1)c1ccccn1	?	45	35	.	5
O=C(CS(=O)c1ccc(C(F)(F)F)cc1[N+](=O)[O-])Oc1ccccc1 (stereo not drawn)	-29	88*	-13	17	5

Screening results as filed in PubChem.
